In PubChem BioAssay (EPA / NIEHS):
Records with an inconclusive call do not appear. Active and inactive are the calls of the source. How the source made its calls: active means hit-call score of the fitted dose curve at least 0.9, where 1 is the maximum; inconclusive means response in the unintended direction; inactive means score below 0.9.

Assay: ACEA_ER_AUC_viability: ACEA Biosciences xCELLigence Real-Time Cell Analysis on Estrogen Receptor Agonism for Viability (AID 2283782);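 further: hit means loss of impedance signal meaning reduced cell growth or viability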
How it was run: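 Viability endpoint: reduced impedance area under the curve relative to DMSO, recorded by real-time electrode sensing over ~80 h of continuous exposure. Duplicate plates of T47D in hormone-depleted medium; eight concentrations, 1:4 dilutions, 100 uM maximum.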
For `COC(=O)c1cccnc1`, the outcome was “inactive”. In the case of `CN(C)c1ccncc1`, the AC50 was 32.7 µM (active). In the case of `CCCOCCO`, the outcome was “inactive”. For `C=CCN(CC=C)CC=C`, the AC50 was 61.2 µM (active). With `C=C(C#N)C(=O)OCC` the AC50 was 78.9 µM (active). With `CSCCC=O` the AC50 was 85.8 µM (active). In the case of `[O-]n1ccccc1=S.[O-]n1ccccc1=S.[Zn+2]`, the AC50 was 2.84 µM (active). For `ON=C1CCCCC1`, the outcome was “inactive”. With `C=C1CC[C@H](O)C/C1=C/C=C1\CCC[C@]2(C)[C@@H]([C@H](C)/C=C/[C@H](C)C(C)C)CC[C@@H]12` the AC50 was 79.1 µM (active). With `C=CC(=C)CCCC(C)(C)OC(C)=O` the outcome was “inactive”. In the case of `C=C(C)CNCC`, the AC50 was 25.7 µM (active). For `C=CC(C)C#N` (stereo not drawn), the outcome was “inactive”. For `NC(=S)NNC(N)=S`, the outcome was “inactive”.
